Data as given in PubChem BioAssay AID1159580 (chemical genetic matrix, 2015).
Out of some 5,500 compounds screened, about 2,000 (36%) were called active. About 18% were inconclusive and are not listed. Cut-off read from the data, not from the text of the source: active = normalized growth mostly below about 0.91 (no sharp cut-off); inconclusive = no clear call, values can overlap the other calls; inactive = mostly above about 0.92. The list shows a part of the results.

Assay: chemical genetic growth profiling, strain panel (AID 1159580);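 note: tested at 20 µM; growth read once vehicle control cultures reached saturation at 30 °C; 1 = growth at the plate median or of vehicle wells; lower values mean less growth of the strain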
Details: S. cerevisiae deletion strains, growth OD

Measured: normalized growth

COc1ccc(CCN(C)CCCC(C#N)(c2cc(OC)c(OC)c(OC)c2)C(C)C)cc1OC (stereo not given)
inactive: locus YAL040C, strain CLN3, hits give low values 1.01 | locus YCL061C, strain MRC1 (second series), hits give low values 0.995 | locus YDR150W, strain NUM1, hits give low values 1.01 | locus YDR363W, strain ESC2, hits give low values 0.97 | locus YER002W, strain NOP16, hits give low values 1.03 | locus YGR078C, strain PAC10, hits give low values 1.03 | locus YJR075W, strain HOC1, hits give low values 1 | locus YMR307W, strain GAS1, hits give low values 1.02 | locus YNL153C, strain GIM3, hits give low values 1.02 | locus YNL175C, strain NOP13, hits give low values 1.01 | locus YNL197C, strain WHI3, hits give low values 1.01 | locus YNL224C, strain SQS1, hits give low values 1.01 | locus YOR083W, strain WHI5 (second series), hits give low values 1 | locus YPL055C, strain LGE1, hits give low values 1 | locus YPL241C, strain CIN2, hits give low values 1.01
